Measurements taken from PubChem BioAssay (EPA / NIEHS).
Inconclusive results are not listed. The source made the active and inactive calls. The calls were made as follows: active = hit-call score of the fitted dose curve at least 0.9, where 1 is the maximum; inconclusive = response in the unintended direction; inactive = score below 0.9.

assay: ATG_Hpa5_TRANS: Attagene TRANS-FACTORIAL HepG2 Assay for human GAL4-Hpa5 Hepatocyte Transcription Factor Basal Promoter (AID 2282975); conditions: HepG2 Attagene GAL4-Hpa5 transcription reporter;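 also: hits are increases in reporter mRNA over DMSO baseline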
Procedure: ATG_TRANS is a cell-based, multiplexed-readout assay that uses HepG2, a human liver cell line, with measurements taken at 24 hours after chemical dosing in a 24-well plate.ATG_Hpa5_TRANS is one of 30 assay component(s) measured or calculated from the ATG_TRANS assay. It is designed to make measurements of mRNA induction, a form of inducible reporter, as detected with fluorescence intensity signals by Reverse transcription polymerase chain reaction (RT-PCR) and Capillary electrophoresis technology.Data from the assay component ATG_Hpa5_TRANS was analyzed into 1 assay endpoint. This assay endpoint, ATG_Hpa5_TRANS, was analyzed in the positive analysis fitting direction relative to DMSO as the negative control and baseline of activity. Using a type of inducible reporter, measures of mRNA for gain-of-signal activity can be used to understand the background control at the transcription factor-level as they relate to the gene . Furthermore, this assay endpoint can be referred to as a secondary readout, because this assay has produced multiple assay endpoints where this one serves a background control function. To generalize the intended target to other relatable targets, this assay endpoint is annotated to the background measurement intended target family, where the subfamily is internal marker.
Human liver HepG2 cells are transiently transfected with multiple reporter transcription units (MRTUs) in 6-well plates using FuGene 6 reagent (Roche; 3 ml FuGene/1 mg DNA). The MRTU constructs are regulated by a cis-regulating element (promoter). […] A major difference between the CIS and TRANS system is that in CIS activities of endogenous TFs are measured, whereas the TRANS assay evaluates changes in activities of exogenous, chimeric NR-Gal4 proteins. […] At the end of 24 hour incubation, total RNA was isolated using TriZol reagent (Invitrogen). The isolated RNA is then reverse-transcribed using oligo(dT) primer and Mo-MLV reverse transcriptase (Invitrogen) with DNAse I (Ambion) treatment for 30 min. The one-tenth of the produced cDNA was amplified by PCR using Taq DNA polymerase (Invitrogen) and two reporter sequence-specific primers. The PCR products were fluorescently labeled by primer extension with 6-arboxyfluorescein (6-FAM) 5'-labeled reporter sequence-specific primer (2 min at 95 C, 20 s at 68 C and 10 min at 72 C) and these products were digested with 5U of HpaI (New England Biolabs) for 2h at 37 C. The fragments were purified using Qiaquick PCR columns (Qiagen), analyzed on an ABI 3130xL genetic analyzer (Applied Biosystems) with peak positions identified by using a set of X-rhodamine (ROX)-labeled MapMarker1000 molecular weight standards (BioVentures). The raw capillary electrophoresis data was processed using Attagraph software (Attagene).

| SMILES | outcome |
| --- | --- |
| CCCN(CCC)c1c([N+](=O)[O-])cc(C(F)(F)F)cc1[N+](=O)[O-] | inactive |
| COc1nn(CSP(=S)(OC)OC)c(=O)s1 | inactive |
| O=[N+]([O-])c1c(Cl)c(Cl)c(Cl)c(Cl)c1Cl | inactive |
| Cc1[nH]c(=O)n(C(C)(C)C)c(=O)c1Cl | inactive |
| CCC(C)(C)C(=O)OC1=C(c2ccc(Cl)cc2Cl)C(=O)OC12CCCCC2 | inactive |
| CC[C@H](C)[C@H]1O[C@]2(C=C[C@@H]1C)C[C@@H]1C[C@@H](C/C=C(\C)[C@@H](O[C@H]3C[C@H](OC)[C@@H](O[C@H]4C[C@H](OC)[C@@H](O)[C@H](C)O4)[C@H](C)O3)[C@@H](C)/C=C/C=C3\CO[C@@H]4[C@H](O)C(C)=C[C@@H](C(=O)O1)[C@]34O)O2 (tested in a mixture with another compound) | inactive |
| O=S(=O)(O)C(F)(F)C(F)(F)C(F)(F)C(F)(F)C(F)(F)C(F)(F)C(F)(F)C(F)(F)F | inactive |
| C#CCN1C(=O)COc2cc(F)c(N3C(=O)C4=C(CCCC4)C3=O)cc21 | inactive |
| CCCN(CCOc1c(Cl)cc(Cl)cc1Cl)C(=O)n1ccnc1 | inactive |
| O=C(O)CCCOc1ccc(Cl)cc1Cl | inactive |
| N#Cc1c(Cl)c(Cl)c(Cl)c(C#N)c1Cl | inactive |
| ClC1C(Cl)C(Cl)C(Cl)C(Cl)C1Cl (stereo unspecified) | inactive |
| CNC(=O)Oc1cccc(N=CN(C)C)c1 | inactive |
| C[C@H]1[C@H](c2ccc(Cl)cc2)SC(=O)N1C(=O)NC1CCCCC1 | inactive |
| O=C1c2ccccc2C(=O)N1SC(Cl)(Cl)Cl | inactive |
| CCOc1nc(NC)nc(NC(=O)NS(=O)(=O)c2ccccc2C(=O)OC)n1 | inactive |
| CCC(C)Nc1c([N+](=O)[O-])cc(C(C)(C)C)cc1[N+](=O)[O-] (stereo unspecified) | inactive |
| CCc1ccc(C(=O)NN(C(=O)c2cc(C)cc(C)c2)C(C)(C)C)cc1 | inactive |
| O=C(O)COc1ccc(Cl)cc1Cl | inactive |
| CC1(C)C(C=C(Cl)Cl)C1C(=O)OC(C#N)c1ccc(F)c(Oc2ccccc2)c1 (stereo unspecified) | inactive |
| COP(=S)(OC)Oc1ccc(SC)c(C)c1 | inactive |
| CNC(=O)CSP(=S)(OC)OC | inactive |
| CC(C)(C)C(O)C(Oc1ccc(Cl)cc1)n1cncn1 (stereo unspecified) | inactive |
| CCC(C)(NC(=O)c1cc(Cl)c(C)c(Cl)c1)C(=O)CCl (stereo unspecified) | inactive |
| O=[N+]([O-])/N=C1\NCCN1Cc1ccc(Cl)nc1 | inactive |
| CCN(CC)C(=O)SCc1ccc(Cl)cc1 | inactive |
